D2 ag-1: agonists of human D2 dopamine receptor. P14416. HEK293 T-REx D2 cells, calcium flux agonist mode. activation, % at 2 µM. 340,000 tested, 0.53% active. AID 485358;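 active = activation over 3 SD above normal in the single-dose calcium agonist read, cut at about 30% in these data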; also: 0% is about no effect
Target sequence (P14416 whole entry, looked up): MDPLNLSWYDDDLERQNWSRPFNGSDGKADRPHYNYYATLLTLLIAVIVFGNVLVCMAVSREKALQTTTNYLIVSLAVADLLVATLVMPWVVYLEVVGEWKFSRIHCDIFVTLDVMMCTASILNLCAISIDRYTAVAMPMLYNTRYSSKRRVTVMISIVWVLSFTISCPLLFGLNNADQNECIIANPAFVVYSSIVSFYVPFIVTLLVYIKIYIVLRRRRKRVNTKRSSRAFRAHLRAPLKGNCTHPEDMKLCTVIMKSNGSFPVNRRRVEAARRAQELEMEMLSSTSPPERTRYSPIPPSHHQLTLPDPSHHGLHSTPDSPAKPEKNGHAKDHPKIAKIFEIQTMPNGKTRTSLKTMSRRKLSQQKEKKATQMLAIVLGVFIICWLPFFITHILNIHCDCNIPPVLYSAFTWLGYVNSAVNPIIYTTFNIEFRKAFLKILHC
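HEK293 Trex D2 cells, tetracycline-induced, o/n 30 C 5% CO2; no-wash Ca dye, RT 30–90 min; 10-cycle baseline, 23 nl cpd added, kinetic Ca read 180 s; agonist hits = positive Ca response.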
D2 ag-2: human D2 receptor agonism in beta-arrestin assay. DiscoveRx PathHunter D2 beta-arrestin, luminescence, 90 min; 100% = 57 uM dopamine signal. activation, % (no concentration beside the values). 360,000 tested, 0.084% active. AID 624465; in the data active = activation above about 40%; inconclusive = between about 15% and that limit
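DiscoveRx PathHunter D2 beta-arrestin cells (2,100/well) attached overnight, then compound-stimulated 90 min at 37 C in HBSS/10 mM HEPES/0.1% Tween-20 buffer; beta-galactosidase complementation read by luminescence after 1 h at ambient temperature. Dopamine 57 uM final (EC100) as control.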
D2 PAM-1: positive allosteric modulators of human D2 dopamine receptor; potentiation, % at 10 µM; P14416; 340,000 tested, 0.34% active; AID 485347; HEK293 T-REx D2, calcium flux, EC20 dopamine potentiation;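 active = potentiation over 3 SD above the plate norm, cut at about 30% in these data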; also: 0% is about no effect
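Tetracycline-induced HEK293 T-REx cells force-coupled to calcium signalling expressed D2; compounds were pin-added after a 10 s baseline, read kinetically 180 s, then an EC20 dopamine challenge followed with a further 180 s calcium read.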
D2 PAM-2: potentiates the human D2 dopamine receptor allosterically | P14416 | DiscoveRx D2 beta-arrestin cells, luminescence, 90 min; 100% = 57 uM dopamine signal | potentiation, % (concentration not given with the values) | 360,000 tested, 0.23% active | AID 624464; in the data active = potentiation above about 50%; inconclusive = mostly about 30% to 49%
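D2 cells co-treated with compound plus 50 nM dopamine (EC20) for 90 min at 37 deg C to detect potentiation. Beta-arrestin recruitment was read as enzyme-fragment luminescence after 1 h at ambient temperature. Full response was set by 57 uM dopamine.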
D2 antagonist: antagonists of human D2 dopamine receptor; HEK293 TREx D2 cells, calcium flux, dopamine EC80; inhibition, % at 10 µM; 340,000 tested, 2% active; AID 485344; in the data active = inhibition above about 30%; inactive = below that, where a call was filed; also: 0% is about no effect
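Inhibition of EC80 dopamine-driven calcium flux, recorded kinetically, defines activity here; cells are a tetracycline-induced HEK293 T-REx line expressing force-coupled D2.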
Starred values were filed as active, the others as inactive; ? = inconclusive; / = no result shown. In the library only some 2.4% were active in any assay of this set; here they are far more common.

SMILES | D2 ag-1 | D2 ag-2 | D2 PAM-1 | D2 PAM-2 | D2 antagonist
COc1ccc(NC(=O)CN2CCN(c3ccccc3F)CC2)c(OC)c1 | / | / | -22 | / | /
COc1ccc(NC(=O)CSc2nnc(C3CC3)n2C)cc1 | 2 | -1 | -1 | -13 | 5
COc1ccc(OC)c(NC(=O)CSc2cn(CC(=O)N3CCCCCC3)c3ccccc23)c1 | 0 | / | 0 | / | /
O=C(N/N=C/c1cccc([N+](=O)[O-])c1)c1cc2ccccc2o1 | -1 | -5 | -20 | -27 | 33*
Cc1nn(CC(C)C)c(=S)[nH]c1=O | 0 | -4 | 14 | -15 | 32*
CC(C)=C(NC(=O)c1ccccc1)C(=O)NC(Cc1ccccc1)C(=O)O (centres undefined) | 1 | 1 | -2 | -1 | 39*
CCn1c(SCc2ccc([N+](=O)[O-])cc2)nnc1C(C)NC(=O)c1ccc(C)cc1 (centres undefined) | 0 | -1 | -5 | -7 | -5
COC(=O)[C@H]1[C@H]2C[C@H]3c4[nH]c5ccccc5c4CCN3C[C@H]2CC[C@@H]1O | -1 | 4 | -23 | -23 | 87*
O=C(NNC(=O)c1ccccc1Br)c1ccccc1Cl | 0 | 1 | 2 | -4 | 2
Cc1cc(OCC(=O)O/N=C(\N)Cc2cccs2)ccc1Br | 0 | 2 | 2 | -2 | 49*
CCCC(=O)Nc1ccc(C(=O)COC(=O)c2cc(C)oc2C)cc1 | 1 | -1 | -2 | 3 | 35*
CCOC(=O)c1c(C)c(-c2ccccc2)n(CC(=O)NCCc2ccc(C)cc2)c1C | / | / | 14 | / | /
Cc1ccc(Cl)cc1NC(=S)N(CCCN1CCN(C)CC1)Cc1ccco1 | 0 | -6 | -27 | -37 | 71*
COc1cccc(CNC(=O)C(=O)NCC(c2cccs2)S(=O)(=O)c2cccs2)c1 (centres undefined) | 0 | / | -1 | / | /
CN1CCC(NC(=O)c2cccc(Oc3ccccc3)c2)CC1 | -1 | -4 | -8 | -38 | 70*
Cc1ccc(OCC(=O)Nc2ccc(O)c(-c3nc4ccccc4o3)c2)cc1 | 1 | 1 | 32* | -11 | 0
NS(=O)(=O)c1ccc(NC(=O)CSc2nc3ccccc3n2-c2ccccc2)cc1 | -2 | 4 | 15 | 3 | 31*
O=C(COC(=O)c1ccc(S(=O)(=O)NCc2ccco2)cc1)NCc1ccc(F)cc1 | 0 | 4 | 64* | -1 | -11
COC(=O)c1ccc(CN2CCC(CO)(CCOc3ccccc3)CC2)cc1 | / | -7 | -25 | -5 | /
CCc1cccc(NC(=O)Cn2c(-c3ccc(F)cc3)cc(C(C)=O)c2C)c1 | / | / | 13 | / | /
COCCNC(=O)C1CCCN(Cc2cccc(C#N)c2)CC1 (centres undefined) | / | 5 | / | -5 | /
Cc1ccc(NC2(c3ccccc3)C(=O)c3ccccc3C2=O)cc1F | 1 | / | -4 | / | /
COC(=O)c1sc(S(=O)(=O)Nc2ccc(C)cc2)c(C(=O)OC)c1C | 5 | -4 | 32* | 1 | 4
COc1ccccc1Nc1nc(-c2sc(NC(=O)c3ccccc3)nc2C)cs1 | 1 | -2 | -2 | -8 | 9
COc1ccc(NC(=O)CN(C)C(=O)Cc2ccc3c(c2)OCCO3)cc1 | 1 | 2 | 0 | 4 | -32
SMILES | D2 ag-1 | D2 ag-2 | D2 PAM-1 | D2 PAM-2 | D2 antagonist
CC(=O)Nc1ccc(NC(=O)COc2cc(O)c3c(c2)OC(C)(C)CC3=O)cc1 | 3 | -3 | -2 | -9 | -12
O=C(ONC1=NCCCCC1)c1c(F)cccc1F | 0 | ? | 1 | 65* | 13
COc1cc(C(=O)O/N=C2/C=C(C)C(=O)C=C2C)cc(OC)c1OC | 1 | ? | 1 | 2 | 2
Cc1cc(C)nc(/N=C(\N)Nc2ccc(OCc3ccccc3)cc2)n1 | 63* | -2 | -13 | -5 | 70*
O=c1[nH]nc(CNc2ccc(O)cc2)c2ccccc12 | 1 | 14 | 16 | 71* | -17
CNCCOc1ccccc1-c1ccccc1 | 1 | 3 | -22 | -33 | 45*
CCc1ccc(NC(=O)C(CC)n2c(=O)c(-c3ccccc3NC(C)=O)nc3ccccc32)cc1 (centres undefined) | -1 | / | 13 | / | /
Cc1ccccc1C(=O)NC(=S)Nc1ccccc1C(F)(F)F | 1 | -2 | 7 | 0 | 50*
CCc1nnc(NC(=O)CN2CCC(O)(c3ccccc3OC)CC2)s1 | 0 | 0 | 2 | 1 | -5
O=C(Nc1ccc(S(=O)(=O)Nc2ccccn2)cc1)c1cccc([N+](=O)[O-])c1 | 0 | 3 | -3 | 16 | 39*
COc1cc(NC(=O)C2(C)CCN2C(C)C)cc(OC)c1OC (centres undefined) | / | -7 | / | -6 | /
CC1CN(C(=O)CCC(=O)N2CCN(c3ccccn3)CC2)c2ccccc2O1 (centres undefined) | 0 | -3 | -7 | -3 | -22
CCN(CC)S(=O)(=O)c1ccc(C)c(NC(=O)CSc2ncc(C(F)(F)F)cc2Cl)c1 | 0 | -6 | -3 | -13 | -3
CCCCCCCCCCCCCCCCn1cc[n+](CC(C)=O)c1 | 1 | 2 | -7 | -7 | -6
O=C(NCC(c1cccnc1)N1CCN(c2ccccc2)CC1)OCc1ccccc1 (centres undefined) | 0 | 5 | 31* | -4 | -3
Cc1ccc[n+](C(C)C(=O)Nc2ccc([N+](=O)[O-])cc2C)c1 (centres undefined) | -3 | -3 | -2 | -9 | 21
O=C(CN1CCN(c2ccccn2)CC1)Nc1cccc(C(F)(F)F)c1 | 24 | 2 | -31 | -10 | 48*
Cc1nc2sc(C(c3ccco3)N3CCN(C(c4ccccc4)c4ccccc4)CC3)c(O)n2n1 (centres undefined) | 1 | -4 | 33* | -6 | -5
O=c1cc(N2CCCC2)[nH]c(=O)n1-c1ccc(Cl)cc1 | 0 | -6 | -5 | -5 | 1
CC(=O)N1Cc2ccccc2C(C)CC12CCCC2 (centres undefined) | -1 | -5 | -3 | 0 | 31*
CC1CCc2cc(F)ccc2N1S(=O)(=O)c1ccc(Cl)nc1 (centres undefined) | -1 | 0 | -6 | 2 | 35*
CCNC(=O)COC(=O)CCC(=O)c1cccs1 | -2 | 1 | -6 | -4 | 51*
CCc1nc2ccc(C(=O)NCc3ccc(OC)cc3)cn2c1N(C)C(=O)Cc1ccccc1 | / | -6 | / | -9 | /
COc1ccc(N(Cc2cc3cc(OC)ccc3[nH]c2=O)S(=O)(=O)c2ccc(NC(C)=O)cc2)cc1 | 0 | 2 | -20 | 50* | -7
COCCC(C(=O)Oc1c(C(C)(C)C)cc(C)cc1C(C)(C)C)c1ccccc1 (centres undefined) | 0 | 1 | 6 | -5 | -8
CC(=O)N(CCC1(C(C)C)CCOC(C)(C)C1)Cc1ccco1 (centres undefined) | 0 | 0 | 9 | 7 | 38*

Bioassay records (PubChem)
